High-throughput results as filed in PubChem.
PAFAH2 inh – PAFAH2 enzyme inhibitors, primary screen, biochemical, fluorescence polarization, human; Platelet-activating factor acetylhydrolase 2, cytoplasmic (Homo sapiens), Q99487; recombinant PAFAH2, FP-rhodamine activity probe; inhibition, % at 3.39 µM; 0.99% of 340,000 active; AID 492956, 2010;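 active means inhibition above the mean over all tested compounds plus 3 SD, cut at about 30% in these data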;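 further: inhibitors block probe labeling of enzyme so polarization drops; 0% = enzyme with DMSO and 100% = wells lacking PAFAH2 protein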
pPAFAH inh – pPAFAH enzyme inhibitors, primary screen, biochemical, fluorescence polarization, human; recombinant pPAFAH, FP-rhodamine probe fluorescence polarization; Platelet-activating factor acetylhydrolase (Homo sapiens), Q13093; inhibition, % at 3.39 µM; 1.5% of 330,000 active;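 active means inhibition above the mean inhibition across the screen plus 3 SD, cut at about 25% in these data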;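 further: inhibitors block binding of the rhodamine activity-based probe so polarization drops; 0% = enzyme with DMSO and 100% = wells lacking pPAFAH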
PAFAH1B3 inh – PAFAH1B3 enzyme inhibitors, primary screen, biochemical, fluorescence polarization, human; inhibition, % at 3.39 µM; 0.28% of 340,000 active; recombinant PAFAH1B3, FP-rhodamine probe; Platelet-activating factor acetylhydrolase IB subunit alpha1 (Homo sapiens), Q15102;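 active means inhibition above the screen-wide average of all tested compounds plus 3 SD, cut at about 25% in these data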;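 further: 0% = enzyme with DMSO only and 100% = wells lacking PAFAH1B3 protein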
Target sequence (Q15102 whole entry, looked up): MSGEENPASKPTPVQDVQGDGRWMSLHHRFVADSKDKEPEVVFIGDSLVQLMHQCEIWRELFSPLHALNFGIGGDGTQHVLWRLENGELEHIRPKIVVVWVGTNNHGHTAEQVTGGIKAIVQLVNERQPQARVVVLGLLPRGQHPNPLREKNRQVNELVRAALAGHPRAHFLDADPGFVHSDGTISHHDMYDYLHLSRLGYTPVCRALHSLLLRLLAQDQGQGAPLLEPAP
Fh CTSL1 inh – Fasciola hepatica cathepsin L1 inhibitors, primary screen, counter-screen for PFM18AAP inhibitor project, biochemical, QFRET, fluorogenic peptide substrate. recombinant F. hepatica cathepsin L1, Z-Leu-Arg-MCA fluorescence. inhibition, % at 5.96 µM. 0.49% of 300,000 active. AID 1906, 2009;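 active means inhibition above the mean of all tested compounds plus 3 SD, set per screening campaign, cut at about 17% in these data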;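 further: 0% = plate median of test compound wells and 100% = 1 µM Z-Phe-Ala-diazomethylketone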
PP5 inh – PP5 phosphatase inhibitors, primary screen, biochemical, fluorescence; purified PP5c, OMFP substrate fluorescence; 0.18% of 320,000 active; AID 1987, 2009; inhibition, % at 6.7 µM; Serine/threonine-protein phosphatase 5 (Homo sapiens), P53041;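 active means inhibition above the campaign's mean inhibition across all tested compounds plus 3 SD, cut at about 9.5% in these data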;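 further: 0% = DMSO only and 100% = 100 µM cantharidin control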
PAFAH1B2 inh – PAFAH1B2 enzyme inhibitors, primary screen, biochemical, fluorescence polarization, human; Platelet-activating factor acetylhydrolase IB subunit alpha2 (Homo sapiens), P68402; recombinant PAFAH1B2, FP-rhodamine activity probe; inhibition, % at 3.39 µM; 1.2% of 340,000 active;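 active means inhibition above the mean of all tested compounds plus 3 SD, cut at about 24% in these data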;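 further: 0% = enzyme with DMSO and 100% = wells lacking PAFAH1B2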
Target sequence (P68402 whole entry, looked up): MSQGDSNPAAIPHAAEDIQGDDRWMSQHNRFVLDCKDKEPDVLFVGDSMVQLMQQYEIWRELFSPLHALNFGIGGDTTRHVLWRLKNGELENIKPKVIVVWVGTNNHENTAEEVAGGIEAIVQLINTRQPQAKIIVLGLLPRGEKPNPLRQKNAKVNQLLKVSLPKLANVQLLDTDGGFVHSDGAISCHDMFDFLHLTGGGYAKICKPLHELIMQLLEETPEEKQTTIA
* hit, by the source's call; . = no result shown. A selection: hits, their analogues and other compounds. The true share with any hit is near 3%.

SMILES | PAFAH2 inh | pPAFAH inh | PAFAH1B3 inh | Fh CTSL1 inh | PP5 inh | PAFAH1B2 inh
Cc1nc(NS(=O)(=O)c2ccccc2)sc1C(=O)NNS(=O)(=O)c1ccccc1 | 1 | 7 | 5 | 2 | 1 | 18
Cc1ccccc1Cn1nnc2c1C(=O)c1ccccc1C2=O | 2 | 2 | 22 | 25* | 2 | 0
C#CC(=O)N(c1cc(OC)ccc1OC)C(C(=O)NC1CCCC1)c1cccs1 (configuration not stated) | 22 | 6 | 1 | 34* | 3 | -1
CCOC(=O)c1c(-c2ccc(C)o2)csc1NC(=O)COC(=O)c1ccc(NC(N)=O)cc1 | -19 | -10 | -28 | 19* | 0 | -17
O=C(/C=C/c1ccc(-c2ccccc2)o1)c1ccccc1 | 6 | 27* | 8 | 64* | -4 | -1
COc1ccc(CC(=O)N/N=C(\C)CC(=O)Nc2ccc(N(C)C)cc2)cc1 | 3 | 5 | 2 | -3 | 0 | -2
COc1c2c(c(C)c3c1C(=O)OC3)O[C@@]1(C)CC[C@@]3(O)C(C)(C)OC(=O)CC[C@]3(C)[C@H]1C2 | -1 | 10 | 8 | 25* | 0 | 2
CC(C)(C)C(=O)Nc1ccccc1C(=O)N1CCCC1 | 7 | -3 | 4 | 17* | -2 | 4
C=CC[n+]1ccc(/C=C2\C=Cc3cc(C)ccc3N2CC)c2ccccc21 | 14 | . | -3 | . | . | -4
COC1=C(N)C(=O)c2nc(C)ccc2C1=O | 18 | . | 63* | . | . | 27*
Cc1ccc(OCC(=O)c2ccc(Cl)s2)c([N+](=O)[O-])n1 | 3 | 25* | 8 | 4 | 7 | 5
Cc1cc(NC(=O)CSCC(=O)N2CCN(c3cccc(C(F)(F)F)c3)CC2)no1 | -7 | 2 | 5 | 8 | -2 | 5
CN=CC1=C(O)c2ccccc2C1=O | -2 | 4 | 5 | 2 | -1 | 1
COc1cc(OC)c(C2C(C(=O)Nc3ccccc3)=C(C)Nc3ncnn32)cc1OC (configuration not stated) | -8 | 4 | 0 | -2 | 0 | -3
CS(=O)(=O)c1ccccc1C(=O)Nc1cc(Cl)ccc1-n1cncn1 | 6 | -2 | 1 | 0 | 0 | -3
CC(C)(C)c1nc2scc(-c3ccc(Br)cc3)c2c(=O)o1 | 5 | 1 | 11 | -3 | 3 | 0
Cc1ccc(/C=[N+](/C)[O-])cc1 | 3 | 7 | 7 | 2 | 1 | 6
O=C(CSc1ccc2ccccc2c1)NCc1cccs1 | -2 | -5 | 4 | 5 | -1 | 26*
COc1ccccc1OCCC(=O)OCC(=O)Nc1cc(S(=O)(=O)N(C)C)ccc1Cl | -3 | 22 | 5 | -15 | 1 | 2
CCC(=O)Nc1ccc2nc3c(=O)[nH]c(=S)[nH]c3nc2c1 | 13 | 26* | 12 | 12 | 0 | 7
COc1ccc(S(=O)(=O)N(Cc2ccco2)Cc2cc3ccccc3[nH]c2=O)cc1 | 8 | 5 | 1 | 2 | 3 | 6
Cc1c([N+](=O)[O-])cc(S(=O)(=O)Nc2ccc(-c3ccc(N4CCCC4)nn3)cc2)cc1[N+](=O)[O-] | 14 | 29* | 2 | 3 | 2 | 12
CCCNC(=O)c1ccc2c(=O)c(O)c(-c3ccc(OC)cc3)[nH]c2c1 | -16 | 13 | 14 | -2 | 2 | 2
COc1ccc(NC(=O)C2C3C=CC4(O3)C2C(=O)N(CCN2CCCCC2)C4C(=O)NC2CCCC(C)C2C)cc1 (configuration not stated) | -2 | -2 | 10 | 20* | 1 | 4
O=C(Nc1ccc(F)cc1F)c1ccc2c(c1)OCCO2 | -5 | 6 | 2 | 2 | 1 | 0
SMILES | PAFAH2 inh | pPAFAH inh | PAFAH1B3 inh | Fh CTSL1 inh | PP5 inh | PAFAH1B2 inh
O=C(COC(=O)c1sc2ccccc2c1Cl)NCC1CCCCC1 | 15 | 27* | 0 | -2 | 1 | 4
NC(=S)N/N=C/c1ccc(-c2ccc([N+](=O)[O-])cc2)o1 | 3 | 14 | -1 | 22* | 0 | 3
CN(C)S(=O)(=O)c1ccc(Cl)c(C(=O)Nc2cccc3ncccc23)c1 | -4 | -1 | -2 | -4 | 1 | -2
COc1ccc(N2CCN(C(=S)Nc3ccccc3OC)CC2)cc1 | 6 | -1 | 5 | 0 | -2 | 4
COc1ccc(OC)c(Nc2nc(NCc3ccco3)c3ccccc3n2)c1 | -1 | 25* | 13 | 1 | 4 | 3
Cc1ccc(C(=O)OCC(=O)Nc2ccc(C(N)=O)cc2)s1 | 4 | -1 | 5 | . | 1 | 6
CC1Cc2c([nH]c3ccccc23)C(=O)N1 (configuration not stated) | 0 | 8 | 6 | -2 | -2 | 7
NC(=S)n1[nH]c(-c2ccc([N+](=O)[O-])cc2)c(N=Nc2ccc(Cl)cc2)c1=O | 41* | . | 9 | . | . | 9
O=C(Nc1ccncc1)c1cccc(S(=O)(=O)N2CCc3ccccc32)c1 | -10 | -10 | 5 | 17* | 2 | -6
COc1ccc(NC(=O)N2CCN(CCC#N)CC2)cc1 | 2 | -8 | 2 | 17* | -6 | -6
COc1ccccc1/C=C/C(=O)Nc1cccc(S(=O)(=O)N2CCOCC2)c1 | -4 | 2 | -1 | . | 2 | -4
C=CCN(c1ccccc1)S(=O)(=O)c1cccc(C(=O)N(CC)CC(=O)Nc2c(F)cccc2F)c1 | 0 | 6 | -5 | -5 | 5 | 0
Cn1cc(C(=O)c2cccc(Cl)c2Cl)cc1C(=O)O | 4 | 4 | 2 | -5 | 2 | 1
C=C(C)C(COc1c2occc2cc2ccc(=O)oc12)OC(C)(C)C(O)COc1c2occc2cc2ccc(=O)oc12 (configuration not stated) | 1 | 7 | 7 | . | . | 66*
Cc1ccc(SCC(=O)NC(C)c2ccccc2)cc1 (configuration not stated) | 0 | -4 | 0 | -6 | 0 | 34*
